# Compound activity deposited in PubChem BioAssay by Broad Institute.
# Most compounds without a hit are left out; they make up all but 6.8% or so of the library.
# C diff HTS – C. difficile growth inhibition | Clostridium difficile clinical isolate growth, OD600, 24 h; hits give low values | 86,000 tested, 0.25% active | growth activity, negative = inhibition, % at 16 µg/mL (by protocol) | AID 1259249;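 active = mean growth activity at or below -80% and every replicate also at or below -80%; inconclusive = mean at or below -80% but some replicate above -80%; inactive = mean growth activity above -80%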
# T cruzi growth-1 – T. cruzi proliferation inhibition. 77,000 tested, 5.9% active. inhibition, % at 8.34 µM. T. cruzi beta-gal in NIH3T3, GalScreen luminescence, 90 h;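 active = mean inhibition above about 93%, with at least 55% of replicates each passing it, limit read from the data, passing the limit was not always enough; inconclusive = only one of those two conditions holds; inactive = neither condition holds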
# Pf Dd2 growth – inhibitors of Plasmodium falciparum Dd2 growth | P. falciparum Dd2 growth, SYBR Green, 72 h; hits give low values | activity change, % at 10 µM | 94,000 tested, 2.3% active; in the data active = activity change below about -80%; inconclusive = no clear call, values can overlap the other calls
# T cruzi growth-2 – inhibitors of T. cruzi proliferation; shares compounds with T cruzi growth-1; T. cruzi beta-gal in NIH3T3, GalScreen luminescence, 90 h; inhibition, % at 8.35 µM; 5,600 tested, 72% active; AID 651739;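 active = mean replicate inhibition above about 95% and at least 55% of replicates individually reaching it, limit read from the data; inconclusive = only one of the two criteria is met; inactive = neither criterion is met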
# T cruzi growth-3 – Trypanosoma cruzi proliferation inhibition. shares compounds with T cruzi growth-1. T. cruzi beta-gal in NIH3T3, GalScreen luminescence, 90 h. inhibition, % at 2.09 µM. 5,600 tested, 21% active. AID 651740;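 active = mean inhibition above about 95%, with at least 55% of replicates also reaching it, limit read from the data; inconclusive = meets just one of the two conditions; inactive = meets neither condition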
# NIH3T3 tox – NIH/3T3 (mouse) viability loss | 5,600 tested, 14% active | shares compounds with T cruzi growth-1 | cytotoxicity (signal decrease), % at 8.35 µM | NIH/3T3 viability, CellTiter-Glo ATP luminescence, 90 h | AID 651742;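 active = mean signal decrease across replicates above about 35% based on untreated-well scatter, with enough replicates individually passing, limit read from the data; inconclusive = no rule stated though some were filed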
# NIH3T3 tox 2 – kills mouse NIH/3T3 fibroblasts | NIH/3T3 viability, CellTiter-Glo ATP luminescence, 90 h | inhibition, % at 24.9 µM | 5,600 tested, 56% active | shares compounds with T cruzi growth-1 | AID 651744;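 active = mean loss of cell viability signal at or above a set limit, and enough replicates individually reaching it; inconclusive = meets only the mean limit or only the replicate share; inactive = meets neither condition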
# Hits are given with their value; 0 = inactive; ? = inconclusive; - = not tested or not shown.
SMILES,C diff HTS,T cruzi growth-1,Pf Dd2 growth,T cruzi growth-2,T cruzi growth-3,NIH3T3 tox,NIH3T3 tox 2
CCN(C[C@H]1[C@H](c2ccccc2)[C@@H](CO)N1C(C)=O)C(=O)c1cccc(F)c1,0,103.2,0,0,0,0,0
C[C@@H]1CN([C@H](C)CO)S(=O)(=O)c2ccc(C#CC3CC3)cc2O[C@H]1CN(C)C(=O)Nc1cc(F)ccc1F,-,0,0,-,-,-,-
C[C@@H]1CN([C@H](C)CO)S(=O)(=O)c2ccc(C#Cc3ccccn3)cc2O[C@@H]1CN(C)CC1CC1,0,0,0,-,-,-,-
Cc1ccc(-c2ccc3c(c2)O[C@@H](CN(C)Cc2ccncc2)[C@@H](C)CN([C@@H](C)CO)S3(=O)=O)cc1,0,120,0,0,0,64,90
CCC(=O)Nc1ccc2c(c1)OC[C@@H](C)N(C(=O)COC)C[C@H](C)[C@H](OC)CN(C)C2=O,0,0,0,-,-,-,-
COc1ccc(S(=O)(=O)N[C@H]2CC[C@@H](CCNC(=O)Cc3ccccn3)O[C@@H]2CO)cc1,-,0,0,-,-,-,-
C/C=C/c1ccc([C@@H]2[C@H](CO)N3CCCCN(C(=O)Nc4ccc(OC)cc4)C[C@@H]23)cc1,0,0,0,-,-,-,-
CCCC(=O)Nc1ccc2c(c1)OC[C@@H](C)N(C(=O)c1ccccc1F)C[C@@H](C)[C@H](OC)CN(C)C2=O,-,0,-,-,-,-,-
C[C@H]1CCCCO[C@@H](CN(C)C(=O)NC2CCCCC2)[C@@H](C)CN([C@@H](C)CO)C(=O)c2cc(NC(=O)Nc3ccccc3)ccc2O1,0,110.1,0,110.6,0,0,0
CC(C)NC(=O)Nc1ccc2c(c1)CC(=O)N([C@@H](C)CO)C[C@H](C)[C@H](CN(C)Cc1ccc(C(=O)O)cc1)O2,0,-,0,-,-,-,-
O=C(Nc1ccccc1)N1CC(=O)N2[C@H](CO)[C@H](c3ccc(C#Cc4cccnc4)cc3)[C@@H]2C1,0,-,0,-,-,-,-
C[C@H](CO)N1C[C@H](C)[C@@H](CN(C)Cc2cccnc2)Oc2cc(C#CCN(C)C)ccc2S1(=O)=O,0,104,0,103,104,0,0
COc1cccc(-c2ccc3c(c2)[C@@H]2[C@@H](CCN2C(=O)Cc2ccncc2)[C@@H](CO)N3)c1,0,?,0,100.7,0,0,0
COc1ccc(NC(=O)N(C)C[C@@H]2OCCCC[C@@H](C)Oc3ccc(NC(=O)C4CCCCC4)cc3C(=O)N([C@H](C)CO)C[C@@H]2C)cc1,0,0,0,-,-,-,-
C[C@H]1CN([C@@H](C)CO)C(=O)c2cccc(NC(=O)Nc3cccc4ccccc34)c2O[C@H]1CN(C)C(=O)Nc1ccc(F)cc1,0,116,0,109,0,0,?
COc1ccc(S(=O)(=O)N2C[C@H](O)COC[C@H]3O[C@@H](CC(=O)NCc4ccc(Cl)c(Cl)c4)CC[C@@H]32)cc1,0,98,0,100,0,0,42
O=[N+]([O-])c1cccc(/C=C/CO)c1,0,-,-,-,-,-,-
Cc1ccccc1S(=O)(=O)N1CC(=O)N2[C@H](CO)[C@H](c3ccc(C#CCN(C)C)cc3)[C@@H]2C1,0,-,0,-,-,-,-
C[C@@H]1CN([C@H](C)CO)C(=O)c2cc(NC(=O)Nc3ccc(C(F)(F)F)cc3)ccc2O[C@@H](C)CCCCO[C@@H]1CN(C)C(=O)CCCN(C)C,0,0,0,-,-,-,-
CNC[C@H]1OCc2cnnn2CCCC(=O)N([C@@H](C)CO)C[C@H]1C,0,120,0,0,0,0,0
C/C=C/c1ccccc1[C@H]1[C@@H](C#N)N(C(=O)CN2CCOCC2)[C@@H]1CO,0,-,0,-,-,-,-
CCC(=O)N(C)C[C@H]1Oc2cc(Br)ccc2S(=O)(=O)N([C@H](C)CO)C[C@@H]1C,0,-,0,-,-,-,-
Cc1cc(C(=O)Nc2cccc3c2O[C@H](CN(C)Cc2ccc(C(=O)O)cc2)[C@@H](C)CN([C@H](C)CO)C3=O)n(C)n1,0,-,0,-,-,-,-
O=C(c1ccc(F)cc1)N1CCCCN2[C@H](C1)[C@@H](c1ccc(-c3ccccc3)cc1)[C@@H]2CO,0,0,0,-,-,-,-
CNC[C@H]1Oc2ccc(NC(=O)NC3CCCCC3)cc2CC(=O)N([C@H](C)CO)C[C@@H]1C,0,0,0,-,-,-,-
SMILES,C diff HTS,T cruzi growth-1,Pf Dd2 growth,T cruzi growth-2,T cruzi growth-3,NIH3T3 tox,NIH3T3 tox 2
CCCNC(=O)N1[C@H](C#N)[C@H](c2ccccc2C2=CCCCC2)[C@@H]1CO,0,-,0,-,-,-,-
COCC(=O)N1[C@H](C#N)[C@@H](c2ccc(C3=CCCCC3)cc2)[C@@H]1CO,0,0,0,-,-,-,-
COc1ccc2c3c([nH]c2c1)[C@H](CO)NCC31CCN(C(=O)Cc2ccncc2)CC1,-,-,0,-,-,-,-
C[C@@H]1CCCCO[C@H](CN(C)C(=O)Nc2ccc(C(F)(F)F)cc2)[C@H](C)CN([C@@H](C)CO)C(=O)c2cc(NS(C)(=O)=O)ccc2O1,0,0,0,-,-,-,-
CN1C(=O)c2cc(NC(=O)c3ccccc3)ccc2OC[C@@H]2O[C@@H](CC(=O)O)CC[C@H]21,0,0,0,-,-,-,-
CC(C)CC#Cc1ccc2c(c1)O[C@H](CN(C)Cc1cncnc1)[C@@H](C)CN([C@@H](C)CO)S2(=O)=O,0,111,0,101,101,?,98
COc1ccc(S(=O)(=O)N(C)C[C@@H]2OCCCC[C@H](C)Oc3ccc(NC(=O)NC4CCCCC4)cc3C(=O)N([C@H](C)CO)C[C@@H]2C)cc1,0,0,0,-,-,-,-
CO[C@@H](CN(C)S(=O)(=O)c1cn(C)cn1)[C@@H](C)CN(C(=O)Nc1ccc(C(F)(F)F)cc1)[C@@H](C)CO,-,0,0,-,-,-,-
COc1ccc(CN(C)C[C@H]2OCCCC[C@H](C)Oc3ccc(NC(=O)Nc4ccc(OC)cc4)cc3C(=O)N([C@H](C)CO)C[C@H]2C)cc1,-,106,0,103,0,0,25
CNC[C@@H]1Oc2ccc(NC(=O)NC3CCCCC3)cc2CC(=O)N([C@H](C)CO)C[C@H]1C,0,119,0,0,0,0,0
COc1ccc(NC(=O)Nc2ccc3c(c2)CC(=O)N([C@H](C)CO)C[C@@H](C)[C@H](CN(C)CC2CCCCC2)O3)cc1,0,101,0,96,0,0,106
C[C@H]1CN([C@@H](C)CO)C(=O)c2cccc(N(C)C)c2O[C@@H]1CN(C)Cc1ccc2c(c1)OCO2,0,0,0,-,-,-,-
COc1ccccc1NC(=O)N[C@H]1C=C[C@@H](CC(=O)N2CCC(Cc3ccccc3)CC2)O[C@H]1CO,-,0,0,-,-,-,-
C[C@@H]1CN([C@H](C)CO)C(=O)c2cc(NC(=O)C3CCCCC3)ccc2O[C@@H](C)CCCCO[C@@H]1CN(C)Cc1ccncc1,0,105,0,0,0,0,0
Cc1ccc(S(=O)(=O)N(C)C[C@H]2OCCCC[C@H](C)Oc3ccc(NC(=O)Nc4cccc5ccccc45)cc3C(=O)N([C@H](C)CO)C[C@H]2C)cc1,0,-,0,-,-,-,-
